Shown are actives, neighbours in structure and some others; about 2.4% of the full set was active somewhere.
D2 antag: antagonizes the human D2 dopamine receptor. HEK293 TREx D2 cells, calcium flux, dopamine EC80. inhibition, % at 10 µM. 340,000 tested, 2% active; in the data active = inhibition above about 30%; inactive = below that, where a call was filed; also: 0% is about no effect
Target sequence (P14416 whole entry, looked up): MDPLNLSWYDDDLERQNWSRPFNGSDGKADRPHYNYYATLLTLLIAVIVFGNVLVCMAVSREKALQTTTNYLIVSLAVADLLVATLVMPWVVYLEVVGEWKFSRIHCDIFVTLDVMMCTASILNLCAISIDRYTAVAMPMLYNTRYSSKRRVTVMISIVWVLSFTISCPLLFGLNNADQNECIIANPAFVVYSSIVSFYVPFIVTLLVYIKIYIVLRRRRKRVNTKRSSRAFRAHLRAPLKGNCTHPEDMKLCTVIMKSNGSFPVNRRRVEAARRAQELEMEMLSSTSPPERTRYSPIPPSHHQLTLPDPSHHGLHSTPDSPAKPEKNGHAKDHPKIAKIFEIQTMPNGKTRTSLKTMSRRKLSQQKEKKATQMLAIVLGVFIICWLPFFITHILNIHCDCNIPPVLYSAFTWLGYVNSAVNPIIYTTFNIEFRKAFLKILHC
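Overnight-induced (tetracycline, 30 C) HEK293 T-REx cells carrying force-coupled D2 receive a no-wash calcium dye, then compound, then EC80 dopamine at 180 s; signals are read kinetically throughout.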
D2 ag-1: D2 dopamine receptor (human) agonism. activation, % at 2 µM. HEK293 T-REx D2 cells, calcium flux agonist mode. 340,000 tested, 0.53% active;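 active = activation over 3 SD above normal in the single-dose calcium agonist read, cut at about 30% in these data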; also: 0% is about no effect
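Calcium-flux readout, 1 cycle/sec over 180 s following compound pin transfer, in inducible HEK293 Trex D2 cells (force-coupled); dopamine controls included. Positive calcium responses during this window marked compounds as potential agonists.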
D2 PAM-1: positive allosteric modulators of human D2 dopamine receptor; DiscoveRx D2 beta-arrestin cells, luminescence, 90 min; 100% = 57 uM dopamine signal; 360,000 tested, 0.23% active; potentiation, % (test concentration not listed); AID 624464; P14416; in the data active = potentiation above about 50%
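PathHunter D2 cells, attached overnight at 37 deg C, received compound in DMSO plus dopamine at EC20 (50 nM final) for 90 min at 37 deg C. Beta-arrestin recruitment was read as luminescence after 1 h with detection reagent at ambient temperature.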
D2 PAM-2: D2 dopamine receptor (human) potentiation | AID 485347 | HEK293 T-REx D2, calcium flux, EC20 dopamine potentiation | potentiation, % at 10 µM | 340,000 tested, 0.34% active;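 active = potentiation over 3 SD above the plate norm, cut at about 30% in these data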; also: 0% is about no effect
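Primary screen. Calcium kinetics in induced HEK293 T-REx D2 cells: compound pre-addition 180 s, EC20 dopamine, 180 s more.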
D2 ag-2: activates the human D2 dopamine receptor; P14416; 360,000 tested, 0.084% active; DiscoveRx PathHunter D2 beta-arrestin, luminescence, 90 min; 100% = 57 uM dopamine signal; activation, % (concentration not given with the values); in the data active = activation above about 40%
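DiscoveRx PathHunter D2 beta-arrestin cells (2,100/well) attached overnight, then compound-stimulated 90 min at 37 C in HBSS/10 mM HEPES/0.1% Tween-20 buffer; beta-galactosidase complementation read by luminescence after 1 h at ambient temperature. Dopamine 57 uM final (EC100) as control.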
* hit, by the source's call; ? = inconclusive; . = not tested or not shown.

SMILES	D2 antag	D2 ag-1	D2 PAM-1	D2 PAM-2	D2 ag-2
COc1ccc(CN2C3CCCC2CC(NC(=O)Nc2ccccc2C)C3)cc1 (centres undefined)	.	.	-20.5	.	-1.4
Cc1ccc(S(=O)(=O)N(C)C)cc1NC(=O)C1CCCN(C(=O)c2ccc(Cl)cc2)C1 (centres undefined)	31.2*	-0.3	-2.5	-0.9	-3.3
Cc1cc(Cl)ccc1OC(C)C(=O)NCCc1ccc2c(c1)OCCO2 (centres undefined)	63.6*	0.8	-4.9	-6.8	-3.4
CSc1ccccc1NC(=O)C(C)N(C)CC(=O)N1CCN(Cc2ccccc2)CC1 (centres undefined)	.	.	-18.8	.	0.9
O=C1C(=O)N(Cc2cccnc2)C(c2cccc([N+](=O)[O-])c2)/C1=C(\O)c1ccc2c(c1)OCCO2 (centres undefined)	2.4	1.1	-5.9	2.2	2.1
Cc1ccc(S(=O)(=O)Nc2cc(C)c(O)c(S(=O)(=O)c3ccc(C)cc3)c2)cc1	4.0	-0.7	87.6*	-10.8	13.1
OC(CN1CCN(c2ccccn2)CC1)Cn1c2ccccc2c2ccccc21 (centres undefined)	2.3	2.1	-6.0	-19.3	7.6
O=C(Nc1nc2ccccc2[nH]1)c1ccc(OC(F)F)cc1	-4.4	0.4	-5.6	-7.6	2.4
Cc1ccccc1CNC(=O)c1sc2ncnc(N(C)C3CCCCC3)c2c1C	.	0.4	.	7.8	.
Cn1nc(-c2ccc(Cl)cc2)c2cc(C(=O)N3CCOCC3)sc21	30.9*	0.4	-3.0	10.0	0.5
CCCCn1c(SCC(=O)c2ccc(OCC)cc2)nc2cc(S(N)(=O)=O)ccc21	44.7*	0.1	-4.2	14.3	-1.2
CCCCn1c(N)c(N(CC(C)C)C(=O)c2cccc(OCc3ccccc3)c2)c(=O)[nH]c1=O	-30.2	-0.3	1.7	30.2*	-0.7
CN(CCNC(=O)c1ccc(/C=N/O)nc1)Cc1ccccc1	60.8*	0.7	-36.3	-25.7	-5.5
CCCCCCc1cc2cc(S(=O)(=O)c3ccc(Cl)cc3)c(=O)oc2cc1O	.	.	3.3	-5.5	1.7
COc1ccc(-c2cc(C(F)(F)F)nc(SCC(=O)NC(C)c3ccccc3)n2)cc1 (centres undefined)	.	-0.2	.	1.8	.
O=C(NC1CC2CCC(C1)N2Cc1ccccc1)c1cccc(F)c1 (centres undefined)	71.5*	1.4	-7.4	-25.4	3.8
CC1Cc2ccccc2N1C(=O)CSc1nnc2n1C(C)(C)Cc1ccccc1-2 (centres undefined)	1.1	-1.1	-12.5	34.2*	-2.6
CCN(CC)c1ccc(/C=C(/C#N)C(=O)NCc2ccccc2)o1	9.8	42.6*	-36.3	-15.7	-3.4
COc1ccc(S(=O)(=O)N2CCOCC2)cc1NC(=O)COc1ccccc1OC	-39.9	-0.3	-3.4	1.6	-0.5
O=C(CC(NC(=O)c1ccccc1Cl)c1ccccc1)Nc1ccc2c(c1)OCO2 (centres undefined)	.	.	-4.1	.	-3.5
c1ccc(OCCCCN2CCCCC2)cc1	0.5	0.8	-12.2	-14.3	-1.6
CCc1ccc(NC(=S)NC2CCN(Cc3ccccc3)CC2)cc1	98.2*	3.7	-28.3	-24.9	-3.0
Cc1ccc(/C=C\c2nccc3c2[nH]c2ccccc23)cc1	44.3*	-0.5	-35.7	-23.5	-4.4
CCOC(=O)c1c(C)[nH]c(CCC(=O)Nc2c(C)cccc2CC)c1C	.	-0.2	.	6.4	.
CC(C)CCNC(=O)Nc1ccc2c(c1)N(Cc1ccccc1)C(=O)c1ccccc1S2	.	-0.3	.	2.5	.
SMILES	D2 antag	D2 ag-1	D2 PAM-1	D2 PAM-2	D2 ag-2
COc1ccccc1NC(=O)Cn1c(=O)n(CCc2ccccc2)c(=O)c2c3c(sc21)CN(C(C)=O)CC3	.	0.5	.	4.1	.
COc1ccc(N2CCN(CCCNC(=O)CCC(=O)N3CCOc4ccc(Cl)cc43)CC2)cc1	-4.4	-0.2	-38.8	-27.1	-6.1
Cn1cc(C(=O)NC2CCCCCC2)c(=O)c2cc(S(=O)(=O)N3CCCC3)ccc21	2.7	3.0	-13.9	-0.9	-4.8
Cc1oc2c(C)c(O)ccc2c(=O)c1-c1ccc2ccccc2n1	43.9*	-0.3	-14.8	-4.3	-2.7
CCCn1c(SCC(=O)c2ccc3c(c2)OCCO3)n[nH]c1=O	-15.6	2.7	-19.1	-3.6	0.9
CC(C)NC(=O)/C(=N\O)c1ccccc1	32.1*	0.2	-5.9	-0.8	0.3
COc1ccc(NC(=O)N2CCCC(C(=O)NC(C)C)C2)cc1 (centres undefined)	32.7*	-0.1	4.4	-3.4	-0.7
CCOC(=O)c1sc(NC(=O)CSc2n[nH]c(-c3ccccc3)n2)c(C#N)c1C	38.7*	1.0	13.9	2.2	0.3
CC1CCN(C(=O)Cn2cnc3c2c(=O)n(C)c(=O)n3C)c2ccccc2S1 (centres undefined)	45.2*	0.9	-4.1	1.2	-6.2
COc1ccccc1/C=C/C(=O)NCCC1=CCCCC1	35.4*	-0.7	-14.8	-23.9	-5.2
COC(=O)c1c(-c2cccs2)csc1NC(=O)CN1CCOCC1	-14.6	0.8	-13.5	33.0*	-4.2
COc1ccc(Cl)cc1NC(=O)CN(C)C(=O)c1cn(-c2ccccc2)nc1-c1cccnc1	44.3*	-0.6	-35.5	-10.7	-4.1
Oc1ccc2ccccc2c1CNn1cnnc1	32.6*	0.2	-3.4	-6.5	1.5
CC(=O)N1CCc2cc(Br)cc(S(=O)(=O)NCc3ccc(Cl)cc3)c21	68.1*	-0.7	-19.8	-16.5	3.9
O=C(Nc1cccc(Cl)c1Cl)c1cc(S(=O)(=O)N2CCCCC2)ccc1F	.	-0.5	.	-5.8	.
CCC(=O)Nc1cccc(NC(=O)c2ccc(C)cc2Cl)c1	34.6*	-2.0	-8.8	-7.9	-0.2
CC(C)c1ccc(NC(=O)C2CC(=O)N=C(N)S2)cc1 (centres undefined)	-3.1	0.4	108.9*	19.8	?
CCN(c1ccccc1C)S(=O)(=O)c1nnc(NC(=O)c2ccccc2C)s1	.	-0.7	.	2.6	.
O=C(O)c1cc(-c2cccs2)nc2ccc(Br)cc12	33.6*	0.1	.	0.4	.
COc1cc(-c2cc(=O)c3c(O)c(OC)c(OC)c(O)c3o2)ccc1O	0.0	-0.1	87.9*	17.4	8.8
CCc1nn(C(C)C(=O)NCCN2CCN(c3cccc(C)c3C)CC2)c(=O)c2cc3occc3n12 (centres undefined)	51.5*	2.6	-28.5	-28.4	1.1
Cc1cc(Nc2cccc(C(F)(F)F)c2)nc2ccc(NC(=O)c3cncc(Br)c3)cc12	.	-1.1	.	0.5	.
Cc1cc(C(=O)NC2CCCCC2)c2cc(F)ccc2n1	31.5*	1.4	26.5	-0.9	2.2
CN1CCN(C2=CC3=CC(=C(C#N)C#N)CCC3CC2)CC1 (centres undefined)	48.7*	173.2*	5.9	18.9	4.4
Oc1ccc(C2=NN(c3ccccc3)C(c3ccc(F)cc3)C2)cc1 (centres undefined)	32.9*	0.7	-0.5	3.9	4.9

Compound activity deposited in PubChem by National Center for Advancing Translational Sciences (NCATS).
